Measurements from PubChem BioAssay (Tox21).
Inconclusive results are not listed. Calls of active or inactive are those of the source. Unless noted, calls come from the whole dose curve; as a rule, active = well fitted curve in the direction sought with a large enough effect in the repeat runs; inconclusive = weak or mixed curves; inactive = no such curve, though single readings can be large; an effect the other way counts as inactive or inconclusive.

Assays:
[1] = qHTS assay to identify small molecule antagonists of the thyroid receptor (TR) signaling pathway - cell viability counter screen (AID 743064); note: nearly all actives have a fitted effect of over 50% in size
Summary of the method: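 Same-well viability check: GH3.TRE-Luc cells stimulated with 1 nM T3 alongside test compound for 23.5 h, followed by CellTiter-Fluor fluorescence.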

[2] = qHTS assay to identify small molecule antagonists of the thyroid receptor (TR) signaling pathway (AID 743065); note: series mostly up to about 70 µM; nearly all actives have a fitted effect of over 55% in size
Summary of the method: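 GH3.TRE-Luc rat pituitary cells (two TREs driving luciferase) were dosed with compound, then stimulated with 1 nM T3 (final) for 23.5 h at 37 C. ONE-Glo luminescence was the read-out, with CellTiter-Fluor fluorescence as the cytotoxicity counter-screen.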

[3] = system: thyroid hormone receptor (rat, GH3 cells); test: qHTS assay to identify small molecule agonists of the thyroid receptor (TR) signaling pathway (AID 743066; calls by dose curve)
[4] = molecular target: Estrogen receptor (Homo sapiens) (UniProt P03372); test: qHTS assay to identify small molecule antagonists of the estrogen receptor alpha (ER-alpha) signaling pathway (AID 743069; active = well fitted curve in the direction sought with a large enough effect in the signal ratio in the repeat runs, not every such curve was filed as active; the % refers to the signal ratio)
Summary of the method: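 In this cell-based reporter format, GripTite HEK293 cells harbouring ER-alpha-UAS-bla were grown overnight with 2% charcoal-stripped FBS, dosed with DMSO-dissolved compounds, then challenged with 17beta-estradiol. After 18 hr at 37C, beta-lactamase activity was detected by FRET fluorescence.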

[5] = molecular target: Estrogen receptor (Homo sapiens) (UniProt P03372); test: qHTS assay to identify small molecule agonists of the estrogen receptor alpha (ER-alpha) signaling pathway (AID 743075; calls by dose curve)
[6] = molecular target: Estrogen receptor (Homo sapiens) (UniProt P03372); test: qHTS assay to identify small molecule agonists of the estrogen receptor alpha (ER-alpha) signaling pathway using the BG1 cell line (AID 743079); note: nearly all actives have a fitted effect of over 20% in size
[7] = qHTS assay to identify small molecule antagonists of the estrogen receptor alpha (ER-alpha) signaling pathway using the BG1 cell line (AID 743080; calls by dose curve;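 note: BG1 cells stimulated with 17beta-estradiol alongside compound; series mostly up to about 70 µM; nearly all actives have a fitted effect of over 25% in size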)
Summary of the method: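 After 5 days in phenol-red-free 10% charcoal-stripped FBS medium, BG1-Luc-4E2 cells were seeded, left 24 h at 37 C, co-treated with compounds and 17beta-estradiol for 21.5 h, then assayed for viability and luciferase.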

[8] = qHTS assay to identify small molecule antagonists of the estrogen receptor alpha (ER-alpha) signaling pathway using the BG1 cell line - cell viability counter screen (AID 743081);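 note: compound given together with 17beta-estradiol as the ER stimulus; series mostly up to about 70 µM; nearly all actives have a fitted effect of over 45% in size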
[9] = molecular target: Aromatase (Homo sapiens) (UniProt P11511); test: qHTS assay to identify aromatase inhibitors (AID 743083); note: series mostly up to about 70 µM; nearly all actives have a fitted effect of over 55% in size
[10] = qHTS assay to identify aromatase inhibitors - cell viability counter screen (AID 743084);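 note: cells stimulated with testosterone during compound exposure; nearly all actives have a fitted effect of over 55% in size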
[11] = molecular target: Aryl hydrocarbon receptor (Homo sapiens) (UniProt P35869); test: qHTS assay to identify small molecule that activate the aryl hydrocarbon receptor (AhR) signaling pathway (AID 743085);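 note: HG2L7.5c1 human HepG2 liver cells with stably integrated DRE-driven firefly reporter; series mostly up to about 70 µM; nearly all actives have a fitted effect of over 15% in size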
Summary of the method: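 Reporter assay in engineered HepG2 line HG2L7.5c1, whose plasmid carries twenty dioxin responsive elements upstream of firefly luciferase. Treatment lasted 24 h at 37C; ONE-Glo luminescence gauged induction.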

[12] = qHTS assay to identify small molecule that activate the aryl hydrocarbon receptor (AhR) signaling pathway - cell viability counter screen (AID 743086);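 note: HepG2 liver cells carrying the AhR DRE luciferase reporter; series mostly up to about 70 µM; nearly all actives have a fitted effect of over 45% in size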
Summary of the method: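 HepG2-AhR-luc (HG2L7.5c1) cells, 4000/well, treated 24 h at 37 C with compound; viability measured as CellTiter-Fluor fluorescence after 30 min in the same wells as the luciferase read.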

[13] = molecular target: Peroxisome proliferator-activated receptor gamma (Homo sapiens) (UniProt P37231); test: qHTS assay to identify small molecule agonists of the peroxisome proliferator-activated receptor gamma (PPARg) signaling pathway (AID 743094; active = well fitted activation curve with a large enough effect in the signal ratio in the repeat runs, not every such curve was filed as active; the % refers to the signal ratio)
Summary of the method: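 Cells from the PPARg UAS-bla HEK293H line are plated and incubated 5 h at 37C. Compounds in DMSO are pinned in and left 17 h at 37C. LiveBLAzer B/G substrate is then added for 1 h at room temperature before fluorescence is measured.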

[14] = molecular target: Peroxisome proliferator-activated receptor gamma (Homo sapiens) (UniProt P37231); test: qHTS assay to identify small molecule antagonists of the peroxisome proliferator-activated receptor gamma (PPARg) signaling pathway (AID 743191; calls by dose curve; note: series mostly up to about 63 µM; nearly all actives have a fitted effect of over 30% in size)
Summary of the method: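 GeneBLAzer PPARg UAS-bla HEK293H cells, 5 h post-plating, exposed to compounds 17 h at 37C. LiveBLAzer B/G FRET substrate added for 1 h at room temperature; beta-lactamase reporter read by fluorescence intensity.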

[15] = qHTS assay to identify small molecule antagonists of the peroxisome proliferator-activated receptor gamma (PPARg) signaling pathway - cell viability counter screen (AID 743194); note: nearly all actives have a fitted effect of over 55% in size
Summary of the method: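 Cytotoxicity counter screen in PPARg-bla HEK293H cells, same wells as reporter assay. Compounds plus 50 nM rosiglitazone (final) for 17 h at 37 C, then viability read by CellTiter-Glo luminescence.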

[16] = qHTS assay for small molecule agonists of the antioxidant response element (ARE) signaling pathway (AID 743202; active = well fitted activation curve with a large enough effect in the signal ratio in the repeat runs, not every such curve was filed as active; the % refers to the signal ratio)
Summary of the method: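 HepG2 ARE-bla cells; 16 h treatment at 37 C; FRET-based beta-lactamase fluorescence read after 2 h substrate incubation at room temperature.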

[17] = qHTS assay for small molecule agonists of the antioxidant response element (ARE) signaling pathway - cell viability counter screen (AID 743203; calls by dose curve; note: nearly all actives have a fitted effect of over 55% in size)
Summary of the method: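 Cytotoxicity was tested in parallel with the ARE reporter screen. ARE-bla HepG2 cells were exposed to compounds for 16 hrs, and viability was taken from CellTiter-Glo luminescence.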

[18] = qHTS assay for small molecule activators of the heat shock response signaling pathway - cell viability counter screen (AID 743209); note: nearly all actives have a fitted effect of over 50% in size
Summary of the method: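 Cytotoxicity counter screen run in parallel with the HSE beta-lactamase reporter, using the same wells. HeLa HSE-bla cells received compound for 5 h at 37 C; ATP-based CellTiter-Glo luminescence was measured after 30 min at room temperature.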

[19] = qHTS assay for small molecule activators of the heat shock response signaling pathway (AID 743210; active = well fitted activation curve with a large enough effect in the signal ratio in the repeat runs, with a control signal flat, not every such curve was filed as active; the % refers to the signal ratio;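 note: HeLa cells with beta-lactamase reporter driven by heat shock elements; series mostly up to about 63 µM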)
Summary of the method: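 Following overnight attachment, HSE-bla HeLa cells received test compounds for 5 h at 37 C; beta-lactamase activity was then detected via FRET substrate fluorescence.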

[20] = qHTS assay to identify small molecule antagonists of the estrogen receptor alpha (ER-alpha) signaling pathway - cell viability counter screen (AID 743074; calls by dose curve; note: nearly all actives have a fitted effect of over 45% in size)

Measured: Potency

Aryl hydrocarbon receptor (Homo sapiens), sequence (P35869 whole entry, looked up): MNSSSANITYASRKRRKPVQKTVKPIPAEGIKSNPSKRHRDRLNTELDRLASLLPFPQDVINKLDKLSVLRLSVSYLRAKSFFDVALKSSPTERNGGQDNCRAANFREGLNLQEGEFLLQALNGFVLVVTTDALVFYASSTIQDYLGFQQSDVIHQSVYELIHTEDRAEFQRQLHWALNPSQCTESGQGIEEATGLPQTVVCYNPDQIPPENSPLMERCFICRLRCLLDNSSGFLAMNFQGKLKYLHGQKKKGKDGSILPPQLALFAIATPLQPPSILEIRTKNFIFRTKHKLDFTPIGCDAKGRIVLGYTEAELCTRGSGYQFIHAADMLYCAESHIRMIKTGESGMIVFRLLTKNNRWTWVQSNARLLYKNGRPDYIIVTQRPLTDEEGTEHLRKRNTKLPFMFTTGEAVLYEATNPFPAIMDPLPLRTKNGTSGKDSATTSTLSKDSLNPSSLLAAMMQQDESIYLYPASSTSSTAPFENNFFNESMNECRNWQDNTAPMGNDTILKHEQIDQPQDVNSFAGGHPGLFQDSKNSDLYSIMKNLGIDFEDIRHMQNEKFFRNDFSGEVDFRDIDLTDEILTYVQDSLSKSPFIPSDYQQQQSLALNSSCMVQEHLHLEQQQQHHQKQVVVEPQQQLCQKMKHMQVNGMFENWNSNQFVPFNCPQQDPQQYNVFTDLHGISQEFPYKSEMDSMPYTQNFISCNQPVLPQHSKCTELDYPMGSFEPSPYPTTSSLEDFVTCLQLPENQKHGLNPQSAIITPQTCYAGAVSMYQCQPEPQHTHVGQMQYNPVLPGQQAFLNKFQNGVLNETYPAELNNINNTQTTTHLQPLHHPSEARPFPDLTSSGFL
Peroxisome proliferator-activated receptor gamma (Homo sapiens), sequence (P37231 whole entry, looked up): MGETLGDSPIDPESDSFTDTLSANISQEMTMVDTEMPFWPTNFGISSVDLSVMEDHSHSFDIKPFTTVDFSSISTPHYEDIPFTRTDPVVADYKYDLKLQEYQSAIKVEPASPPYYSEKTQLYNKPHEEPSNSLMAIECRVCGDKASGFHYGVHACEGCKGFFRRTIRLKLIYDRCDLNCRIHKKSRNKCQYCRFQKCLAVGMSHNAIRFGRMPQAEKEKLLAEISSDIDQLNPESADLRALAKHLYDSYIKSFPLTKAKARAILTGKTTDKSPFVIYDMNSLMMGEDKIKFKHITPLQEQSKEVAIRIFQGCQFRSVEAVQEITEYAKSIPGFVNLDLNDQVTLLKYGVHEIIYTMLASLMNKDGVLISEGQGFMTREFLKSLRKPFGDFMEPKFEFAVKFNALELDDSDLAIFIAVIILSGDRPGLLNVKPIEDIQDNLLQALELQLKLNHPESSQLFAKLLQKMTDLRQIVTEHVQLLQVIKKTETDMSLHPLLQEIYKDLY
Aromatase (Homo sapiens), sequence (P11511 whole entry, looked up): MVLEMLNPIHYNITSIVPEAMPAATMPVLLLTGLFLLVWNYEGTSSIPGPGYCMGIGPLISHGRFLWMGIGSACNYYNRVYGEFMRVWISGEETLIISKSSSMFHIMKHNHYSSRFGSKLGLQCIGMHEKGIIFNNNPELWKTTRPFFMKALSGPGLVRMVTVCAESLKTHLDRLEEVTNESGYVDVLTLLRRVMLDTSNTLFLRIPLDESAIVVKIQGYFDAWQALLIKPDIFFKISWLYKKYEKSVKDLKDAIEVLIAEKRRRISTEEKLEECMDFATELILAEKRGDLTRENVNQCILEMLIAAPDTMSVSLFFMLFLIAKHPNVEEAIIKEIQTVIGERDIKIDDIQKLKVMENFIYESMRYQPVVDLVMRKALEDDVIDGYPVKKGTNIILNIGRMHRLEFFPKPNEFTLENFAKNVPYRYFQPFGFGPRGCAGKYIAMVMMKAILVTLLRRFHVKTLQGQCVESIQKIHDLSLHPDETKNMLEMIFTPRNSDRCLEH
Estrogen receptor (Homo sapiens), sequence (P03372 whole entry, looked up): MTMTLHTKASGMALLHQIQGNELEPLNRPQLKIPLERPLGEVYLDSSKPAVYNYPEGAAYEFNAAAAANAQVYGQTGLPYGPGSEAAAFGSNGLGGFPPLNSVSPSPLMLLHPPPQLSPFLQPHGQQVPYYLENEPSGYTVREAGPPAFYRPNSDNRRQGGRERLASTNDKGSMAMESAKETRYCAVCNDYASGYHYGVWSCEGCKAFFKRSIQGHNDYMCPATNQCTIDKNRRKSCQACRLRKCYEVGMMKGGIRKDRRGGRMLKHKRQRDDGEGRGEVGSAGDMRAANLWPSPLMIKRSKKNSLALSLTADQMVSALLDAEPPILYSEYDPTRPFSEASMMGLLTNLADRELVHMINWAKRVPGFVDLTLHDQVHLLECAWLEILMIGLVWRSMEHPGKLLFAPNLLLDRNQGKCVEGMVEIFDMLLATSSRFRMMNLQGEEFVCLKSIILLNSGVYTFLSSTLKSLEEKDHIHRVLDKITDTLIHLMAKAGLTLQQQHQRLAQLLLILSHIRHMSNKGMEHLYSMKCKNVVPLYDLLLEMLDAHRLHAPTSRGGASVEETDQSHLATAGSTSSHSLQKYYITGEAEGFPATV

Cc1c(I)c(=O)n(-c2ccccc2)n1C
not listed: [20]
inactive: all other assays above

CC(CO)c1ccccc1 (stereo unspecified)
not listed: [6] | [19]
inactive: all other assays above

CC(C)NCC(O)COc1ccc(COCCOC(C)C)cc1 (stereo unspecified)
not listed: [9] | [16]
inactive: all other assays above

COc1cc(NS(=O)(=O)c2ccc(N)cc2)nc(OC)n1
not listed: [7] | [16]
inactive: all other assays above

CC(C)(C)c1n[nH]c(=S)n(N)c1=O
not listed: [11] | [12] | [13] | [14] | [17]
inactive: all other assays above

Cc1cccc2nccnc12
not listed: [6] | [14] | [15]
inactive: all other assays above

O=S(=O)(O)c1cc(O)c2ccc(Nc3ccccc3)cc2c1
not listed: [6] | [12]
inactive: all other assays above

C=C(C)C(=O)OCCOP(=O)(O)OCCOC(=O)C(=C)C
not listed: [12] | [15]
inactive: all other assays above

CC(=O)Nc1cccc(C)c1
not listed: [8] | [12] | [14] | [15]
inactive: all other assays above

Cc1cccc(C)c1OCC(C)N (stereo unspecified)
not listed: [11]
inactive: all other assays above

N[C@@H](CCC(=O)Nc1ccc([N+](=O)[O-])cc1)C(=O)O
not listed: [12] | [13] | [14]
inactive: all other assays above

CC(=C(CCOC(=O)C(C)C)SSC(CCOC(=O)C(C)C)=C(C)N(C=O)Cc1cnc(C)nc1N)N(C=O)Cc1cnc(C)nc1N
not listed: [6]
inactive: all other assays above

O=C1c2ccccc2C(=O)N1CCl
not listed: [11]
inactive: all other assays above
